Among all 5,500 compounds or so, about 2,000 (36%) were called active. Roughly 18% stayed inconclusive and do not appear here. Rule as the data show it: active = normalized growth mostly below about 0.91 (no sharp cut-off); inconclusive = no clear call, values can overlap the other calls; inactive = mostly above about 0.92. This is one part of the list.
Experiment: chemical genetic growth profiling, strain panel (AID 1159580);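 also: tested at 20 µM; growth read once vehicle control cultures reached saturation at 30 °C; 1 = growth at the plate median or of vehicle wells; lower values mean less growth of the strain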
Settings: S. cerevisiae deletion strains, growth OD
[1] = locus YAR019C, strain CDC15, hits give low values
[2] = locus YBL105C, strain PKC1, hits give low values
[3] = locus YBR135W, strain CKS1, hits give low values
[4] = locus YBR136W, strain MEC1, hits give low values
[5] = locus YBR160W, strain CDC28, hits give low values
[6] = locus YDL017W, strain CDC7, hits give low values
[7] = locus YDL028C, strain MPS1, hits give low values
[8] = locus YDL101C, strain DUN1, hits give low values
[9] = locus YDL108W, strain KIN28, hits give low values
[10] = locus YDL132W, strain cdc53, hits give low values
[11] = locus YDL214C, strain PRR2, hits give low values
[12] = locus YDR052C, strain DBF4, hits give low values
[13] = locus YDR054C, strain cdc34, hits give low values
[14] = locus YDR226W, strain ADK1, hits give low values
[15] = locus YDR477W, strain SNF1, hits give low values
[16] = locus YER123W, strain YCK3, hits give low values
[17] = locus YER133W, strain GLC7, hits give low values
[18] = locus YFL009W, strain cdc4, hits give low values
[19] = locus YFL029C, strain CAK1, hits give low values
[20] = locus YFR003C, strain YPI1, hits give low values
[21] = locus YFR019W, strain FAB1, hits give low values
[22] = locus YFR028C, strain CDC14, hits give low values
[23] = locus YGR040W, strain KSS1, hits give low values
[24] = locus YGR052W, strain FMP48, hits give low values
[25] = locus YGR092W, strain DBF2, hits give low values
[26] = locus YHR030C, strain SLT2, hits give low values
[27] = locus YHR079C, strain IRE1, hits give low values
[28] = locus YHR082C, strain KSP1, hits give low values
[29] = locus YHR205W, strain SCH9, hits give low values
[30] = locus YIL147C, strain SLN1, hits give low values
[31] = locus YJL095W, strain BCK1, hits give low values
[32] = locus YJL128C, strain PBS2, hits give low values
[33] = locus YJL157C, strain FAR1, hits give low values
[34] = locus YJR016C, strain ILV3, hits give low values
[35] = locus YJR066W, strain TOR1 (second series), hits give low values
[36] = locus YJR066W, strain TOR1, hits give low values
[37] = locus YKL048C, strain ELM1, hits give low values
[38] = locus YKL067W, strain YNK1, hits give low values
[39] = locus YKL101W, strain HSL1, hits give low values
[40] = locus YKL193C, strain SDS22, hits give low values
[41] = locus YKL203C, strain TOR2, hits give low values
[42] = locus YLR113W, strain HOG1, hits give low values
[43] = locus YLR133W, strain CKI1, hits give low values
[44] = locus YLR403W, strain SFP1, hits give low values
[45] = locus YML070W, strain DAK1, hits give low values
[46] = locus YMR001C, strain CDC5, hits give low values
[47] = locus YMR205C, strain PFK2 (second series), hits give low values
[48] = locus YMR277W, strain FCP1, hits give low values
[49] = locus YNL006W, strain LST8, hits give low values
[50] = locus YNL020C, strain ARK1, hits give low values
[51] = locus YNL161W, strain CBK1, hits give low values
[52] = locus YNL183C, strain NPR1, hits give low values
[53] = locus YNL207W, strain RIO2, hits give low values
[54] = locus YNL222W, strain SSU72, hits give low values
[55] = locus YNL307C, strain MCK1 (second series), hits give low values
[56] = locus YOL078W, strain AVO1, hits give low values
[57] = locus YOL136C, strain PFK27, hits give low values
[58] = locus YOR061W, strain CKA2, hits give low values
[59] = locus YOR119C, strain RIO1, hits give low values
[60] = locus YOR231W, strain MKK1, hits give low values
[61] = locus YOR329C, strain SCD5, hits give low values
[62] = locus YPL031C, strain PHO85, hits give low values
[63] = locus YPL153C, strain RAD53, hits give low values
[64] = locus YPL204W, strain HRR25, hits give low values
[65] = locus YPL209C, strain IPL1, hits give low values
[66] = locus YPL256C, strain CLN2, hits give low values
[67] = locus YPR025C, strain CCL1, hits give low values
[68] = locus YPR106W, strain ISR1, hits give low values
[69] = locus YPR111W, strain DBF20, hits give low values
[70] = strain NNK1, hits give low values
[71] = strain TSCII, hits give low values

Measured: normalized growth

Fc1cccc(F)c1NC(=S)Nc1cc(C(F)(F)F)cc(C(F)(F)F)c1
inactive: [1] 0.979 | [2] 0.979 | [3] 0.981 | [4] 0.982 | [5] 0.982 | [6] 0.992 | [7] 0.975 | [8] 0.991 | [9] 0.984 | [10] 0.979 | [11] 0.907 | [12] 0.987 | [13] 0.978 | [14] 0.986 | [15] 0.948 | [16] 0.907 | [17] 0.933 | [18] 0.976 | [19] 0.976 | [20] 0.981 | [21] 0.98 | [22] 0.977 | [23] 0.954 | [24] 0.933 | [25] 0.967 | [26] 0.981 | [27] 0.85 | [28] 1.01 | [29] 0.87 | [30] 0.981 | [31] 0.862 | [32] 0.919 | [33] 0.923 | [34] 0.979 | [35] 0.931 | [36] 1.06 | [37] 0.934 | [38] 0.931 | [39] 0.91 | [40] 0.977 | [41] 1.02 | [43] 0.948 | [44] 0.974 | [45] 0.907 | [46] 0.981 | [47] 0.95 | [48] 0.975 | [49] 0.977 | [50] 0.932 | [51] 0.98 | [52] 0.98 | [53] 0.985 | [54] 0.979 | [55] 0.918 | [56] 0.977 | [57] 0.928 | [58] 0.953 | [59] 0.997 | [60] 0.91 | [61] 0.986 | [62] 0.942 | [63] 0.939 | [64] 0.936 | [65] 0.991 | [67] 0.982 | [68] 0.981 | [69] 0.972 | [70] 0.974 | [71] 0.98
active: [42] 0.742 | [66] 0.829

FC(F)(F)c1cccc(NNC(=S)Nc2ccccc2)c1
inactive: [1] 0.996 | [2] 1 | [3] 1 | [4] 0.999 | [5] 0.997 | [6] 0.998 | [7] 1 | [8] 0.994 | [9] 1.01 | [10] 0.99 | [11] 0.951 | [12] 0.998 | [13] 0.989 | [14] 0.999 | [15] 0.882 | [16] 0.912 | [17] 0.975 | [18] 1 | [19] 1 | [20] 1.01 | [21] 0.974 | [22] 1 | [23] 0.897 | [24] 0.957 | [25] 0.807 | [27] 0.848 | [28] 0.876 | [29] 0.877 | [30] 0.998 | [31] 0.856 | [32] 0.986 | [33] 0.945 | [34] 0.996 | [35] 0.812 | [36] 0.861 | [37] 0.948 | [38] 0.937 | [39] 0.907 | [40] 1 | [41] 0.968 | [43] 0.946 | [44] 0.929 | [45] 0.947 | [46] 1.01 | [47] 0.971 | [48] 0.994 | [49] 1 | [50] 0.925 | [51] 0.997 | [52] 0.874 | [53] 0.998 | [54] 0.999 | [55] 0.825 | [56] 0.995 | [57] 0.938 | [58] 0.856 | [59] 0.993 | [60] 0.882 | [61] 0.996 | [62] 0.894 | [63] 0.919 | [64] 0.89 | [65] 0.997 | [67] 1 | [68] 1.01 | [69] 1 | [70] 0.995 | [71] 1
active: [26] 0.754 | [42] 0.764 | [66] 0.848
